# According to PubChem BioAssay (NCATS):
# Several values for one entry are separate records, joined by “and”; a condition that tells them apart may be missing. Equal values may be shown once. Results filed as inconclusive are left out. A call without a number means that no potency is given here. Activity calls are given as the source filed them. Unless noted, calls follow the shape of the dose curve; as a rule, active = well fitted curve in the direction sought with a large enough effect; inconclusive = small, poorly fitted or top-dose-only effect, or another doubt; inactive = no such curve, though single readings can be large; an effect the other way counts as inactive or inconclusive.
# What was measured:
# [1] = NCATS anti-infectives library activity on HEK293 viability as a counter-qHTS vs the C. elegans viability qHTS (AID 1745854); settings: HEK293 viability counter-screen; series mostly up to 41.8 µM;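 also: HEK293 cells exposed to compounds for 24 hr before the viability read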; also: potency is read from the fitted curve at half-maximal effect
# Procedure, shortened: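 Compounds were acoustically plated (several concentrations, 1:5, final up to 41.7 uM), then 1500 HEK293 cells added per well and incubated 24 hr at 37C, 5% CO2. CellTiter-Glo was added and luminescence read after 10 min.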
# [2] = biological target: Catechol O-methyltransferase (Homo sapiens) (UniProt P21964); assay: Confirmatory Screen for Target Class Profiling of Small Molecule Inhibitors of Methyltransferases (AID 1745852; calls by dose curve; also: potency is read from the fitted curve at half-maximal effect); settings: MTase-Glo luminescence, SAH detection, recombinant enzyme; measured here: COMT max response; stronger effect = lower value
# [3] = biological target: Guanidinoacetate N-methyltransferase (Homo sapiens) (UniProt Q14353); assay: as above; settings: MTase-Glo luminescence, SAH detection, recombinant enzyme; activity change, negative = inhibition: at 57.3 µM (top of the series)
# [4] = biological target: Nicotinamide N-methyltransferase (Homo sapiens) (UniProt P40261); assay: as above; settings: MTase-Glo luminescence, SAH detection, recombinant enzyme; measured here: NNMT max response; stronger effect = lower value
# [5] = biological target: Phenylethanolamine N-methyltransferase (Homo sapiens) (UniProt P11086); assay: as above; settings: MTase-Glo luminescence, SAH detection, recombinant enzyme; measured here: PNMT max response; stronger effect = lower value
# [6] = NCATS anti-infectives library activity on the primary C. elegans qHTS viability assay (AID 1745855; calls by dose curve; also: potency is read from the fitted curve at half-maximal effect); settings: C. elegans worm area imaging, day 7; series mostly up to 41.8 µM
# Procedure, shortened: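 Viability read-out is GFP fluorescence of PE254-GFP-FLuc C. elegans, measured by laser cytometry (488 nm) at day 0, 3 and 7. Ten L1 worms per well were incubated 7 days at 21 °C with compounds and bacterial capsules in S medium.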
# [7] = biological target: Rap guanine nucleotide exchange factor 4 (Homo sapiens) (UniProt Q8WZA2); assay: Confirmatory qHTS for antagonist of cAMP-regulated guanine nucleotide exchange factor 4 (EPAC2) (AID 1645885); settings: EPAC2 Rap1B-BODIPY-GDP exchange fluorescence, biochemical; series mostly up to 114 µM; also: nearly all actives have a fitted effect of over 25% in size; also: potency is read from the fitted curve at half-maximal effect
# [8] = Viability counterscreen for antagonist of constitutive androstane receptor (CAR) against the NCATS DSHEA and TCM libraries (AID 1794837); settings: CAR reporter cell line viability counterscreen, qHTS; series mostly up to 40 µM;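 also: compound exposure lasted 24 h before viability reading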
# Procedure, shortened: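 Fluorescence from CellTiter-Fluor reports live-cell protease activity in HepG2-CYP2B6-hCAR cells treated for 24 h with substances alongside 48 uM CITCO.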
# [9] = biological target: Rap guanine nucleotide exchange factor 3 (Homo sapiens) (UniProt O95398); assay: Counterscreen qHTS for antagonist of cAMP-regulated guanine nucleotide exchange factor 3 (EPAC1) (AID 1645888); settings: Rap1B-BODIPY-GDP nucleotide exchange, fluorescence; series mostly up to 154 µM;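 also: fluorescence loss as bound BODIPY-GDP is released from Rap1B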
# Excerpt: Assay Provider (PI): Xiaodong Cheng Ph.D. The University of Texas Medical Branch, […], TX MLPCN Grant: NS066510 In multi-cellular eukaryotic organisms, the effects of cAMP are transduced by two ubiquitously-expressed intracellular cAMP receptors, the classic protein kinase A/cAMP-dependent protein kinase (PKA/cAPK) and the more recently discovered exchange protein directly activated by cAMP/cAMP-regulated guanine nucleotide exchange factor (EPAC/cAMP-GEF). Both PKA and EPAC are ubiquitously expressed in all tissues, and an increase in intracellular cAMP levels will lead to the activation of both PKA and EPAC. Therefore, careful dissections of the individual role and relative contribution of EPAC and PKA within the overall cAMP signaling in various model systems are critical for further elucidating the mechanism of cAMP signaling. To date no EPAC-specific antagonists and agonist, as well as isoform-specific agonists have been reported, and developing EPAC-specific pharmacological probes to determine the physiological functions that EPAC play in the overall cAMP-mediated signaling remains a major challenge within the research field. Furthermore, identified regulators of EPAC may lead to new mechanism-based therapeutic strategies specifically targeting the EPAC / cAMP-signaling components as EPAC has been implicated to play important roles in major human pathological conditions such as diabetes, heart disease, and cancer. This qHTS will be used to screen the Molecular Libraries Small Molecule Repository (MLSMR) as a concentration-titration series using the NCGC unique quantitative screening (qHTS) platform to find activators for EPAC1. In addition, this assay will also be used as a counterscreen for the EPAC2 qHTS. This fluorescent based assay is developed and validated for EPAC1 that measures exchange using EPAC effector Rap1 complex with BODIPY-GDP, a GDP analog with a tethered fluorophores. Activators are identified by monitoring the change in fluorescence signal as the exchanged free BODIPY-GDP has a reduced fluorescence compared to Rap1-bound BODIPY-GDP. Increase in signal (activation) is the desired outcome for the EPAC1 agonist while no activity in this assay is desired for the EPAC2 agonist counterscreen. Reference: [1] de Rooij, J., Zwartkruis, F. J., Verheijen, M. H., Cool, R. H., Nijman, S. M., Wittinghofer, A., and Bos, J.L. (1998) Nature 396, 474-477. […]
# EPAC1 Counterscreen PROTOCOL TABLE SEQUENCE No. (e.g., 1, 2, 3, etc.); […] […] Fluorescence. (Read 1), Ex/Em = 480 nm / 540 nm. […] Fluorescence. (Read 2), Ex/Em = 480 nm/ 540 nm. […] Fluorescence. (Read 3), Ex/Em = 480 nm / 540 nm. […] Fluorescence. (Read 4), Ex/Em = 480 nm / 540 nm. […]
# [10] = biological target: Rap guanine nucleotide exchange factor 3 (Homo sapiens) (UniProt O95398); assay: Counterscreen qHTS for agonist of cAMP-regulated guanine nucleotide exchange factor 3 (EPAC1) (AID 1645889); settings: EPAC1 Rap1B-BODIPY-GDP exchange, fluorescence; series mostly up to 154 µM; also: nearly all actives have a fitted effect of over 40% in size; also: potency is read from the fitted curve at half-maximal effect
# Procedure, shortened: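 Rap1B–BODIPY-GDP (250 nM) with 50 uM GDP; compounds pin-transferred to 9.74 nM–152 uM final (activator) or from 7.32 nM upwards (inhibitor). Fluorescence Ex/Em 480/540 nm read at 5 and 30 min, then after adding cAMP or buffer, at room temperature.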
# Chain of Nicotinamide N-methyltransferase (Homo sapiens) (P40261 whole entry, looked up): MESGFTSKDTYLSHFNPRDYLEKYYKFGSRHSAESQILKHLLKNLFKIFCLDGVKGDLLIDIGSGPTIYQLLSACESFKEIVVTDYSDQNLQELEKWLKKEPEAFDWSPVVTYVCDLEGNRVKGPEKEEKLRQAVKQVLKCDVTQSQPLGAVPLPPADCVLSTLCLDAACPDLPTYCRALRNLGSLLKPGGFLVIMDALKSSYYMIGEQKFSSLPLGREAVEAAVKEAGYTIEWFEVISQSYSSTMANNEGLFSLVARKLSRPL
# Chain of Rap guanine nucleotide exchange factor 3 (Homo sapiens) (O95398 whole entry, looked up): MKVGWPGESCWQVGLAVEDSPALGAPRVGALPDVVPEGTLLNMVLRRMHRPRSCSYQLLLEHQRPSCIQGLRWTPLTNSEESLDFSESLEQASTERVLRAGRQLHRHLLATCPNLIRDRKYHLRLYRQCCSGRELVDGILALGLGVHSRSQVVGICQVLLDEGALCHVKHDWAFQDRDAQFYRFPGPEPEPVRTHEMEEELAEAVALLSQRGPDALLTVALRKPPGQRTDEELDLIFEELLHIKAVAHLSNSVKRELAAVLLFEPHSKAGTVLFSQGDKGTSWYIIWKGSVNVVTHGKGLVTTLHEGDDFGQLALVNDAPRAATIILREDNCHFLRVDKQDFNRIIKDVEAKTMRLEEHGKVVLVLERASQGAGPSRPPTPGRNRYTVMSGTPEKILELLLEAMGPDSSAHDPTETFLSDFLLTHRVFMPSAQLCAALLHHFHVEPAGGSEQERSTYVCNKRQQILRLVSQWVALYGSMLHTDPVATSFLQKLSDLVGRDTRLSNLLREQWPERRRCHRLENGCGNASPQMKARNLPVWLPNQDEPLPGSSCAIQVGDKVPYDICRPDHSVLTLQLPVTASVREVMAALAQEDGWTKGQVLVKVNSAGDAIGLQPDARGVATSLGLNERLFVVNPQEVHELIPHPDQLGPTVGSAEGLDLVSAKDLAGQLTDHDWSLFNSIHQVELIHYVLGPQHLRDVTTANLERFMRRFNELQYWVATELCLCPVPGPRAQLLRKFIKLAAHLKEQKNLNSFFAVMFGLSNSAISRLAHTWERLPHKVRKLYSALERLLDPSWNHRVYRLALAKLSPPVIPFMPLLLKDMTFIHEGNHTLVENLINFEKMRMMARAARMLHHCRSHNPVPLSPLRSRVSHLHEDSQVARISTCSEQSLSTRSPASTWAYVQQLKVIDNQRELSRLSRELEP
# Chain of Catechol O-methyltransferase (Homo sapiens) (P21964 whole entry, looked up): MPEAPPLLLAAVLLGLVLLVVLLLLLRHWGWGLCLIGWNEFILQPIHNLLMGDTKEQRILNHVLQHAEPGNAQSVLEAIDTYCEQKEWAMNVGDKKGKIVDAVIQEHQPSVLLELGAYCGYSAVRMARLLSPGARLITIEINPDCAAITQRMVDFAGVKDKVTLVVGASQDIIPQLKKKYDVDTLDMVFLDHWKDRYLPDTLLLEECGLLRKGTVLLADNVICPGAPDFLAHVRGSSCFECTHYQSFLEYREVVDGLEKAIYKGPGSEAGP
# Chain of Rap guanine nucleotide exchange factor 4 (Homo sapiens) (Q8WZA2 whole entry, looked up): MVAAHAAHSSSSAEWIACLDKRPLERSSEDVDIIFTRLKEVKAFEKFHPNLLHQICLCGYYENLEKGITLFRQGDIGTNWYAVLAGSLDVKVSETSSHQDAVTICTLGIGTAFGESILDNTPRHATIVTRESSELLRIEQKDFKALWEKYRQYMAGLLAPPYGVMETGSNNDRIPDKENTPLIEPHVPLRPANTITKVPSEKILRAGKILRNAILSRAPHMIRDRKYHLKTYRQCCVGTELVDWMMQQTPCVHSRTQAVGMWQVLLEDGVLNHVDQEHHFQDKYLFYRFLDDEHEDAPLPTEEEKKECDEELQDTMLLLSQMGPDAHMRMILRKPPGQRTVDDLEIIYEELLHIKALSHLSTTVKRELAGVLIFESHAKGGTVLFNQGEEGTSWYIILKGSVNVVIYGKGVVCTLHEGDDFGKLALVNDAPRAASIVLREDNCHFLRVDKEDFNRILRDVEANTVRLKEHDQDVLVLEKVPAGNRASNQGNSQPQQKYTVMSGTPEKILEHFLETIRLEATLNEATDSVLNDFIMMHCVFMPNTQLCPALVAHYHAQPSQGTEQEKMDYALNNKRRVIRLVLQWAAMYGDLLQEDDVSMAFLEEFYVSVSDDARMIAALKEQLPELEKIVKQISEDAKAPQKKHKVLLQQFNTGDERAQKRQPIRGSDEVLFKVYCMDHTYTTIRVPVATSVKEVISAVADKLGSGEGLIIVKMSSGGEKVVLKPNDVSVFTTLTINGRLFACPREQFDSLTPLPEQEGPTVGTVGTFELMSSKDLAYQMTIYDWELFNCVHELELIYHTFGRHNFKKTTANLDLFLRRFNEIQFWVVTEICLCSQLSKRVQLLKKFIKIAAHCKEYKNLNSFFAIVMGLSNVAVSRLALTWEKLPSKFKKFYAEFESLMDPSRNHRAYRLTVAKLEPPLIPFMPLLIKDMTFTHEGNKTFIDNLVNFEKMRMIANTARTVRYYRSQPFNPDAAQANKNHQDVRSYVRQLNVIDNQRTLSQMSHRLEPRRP
# Chain of Phenylethanolamine N-methyltransferase (Homo sapiens) (P11086 whole entry, looked up): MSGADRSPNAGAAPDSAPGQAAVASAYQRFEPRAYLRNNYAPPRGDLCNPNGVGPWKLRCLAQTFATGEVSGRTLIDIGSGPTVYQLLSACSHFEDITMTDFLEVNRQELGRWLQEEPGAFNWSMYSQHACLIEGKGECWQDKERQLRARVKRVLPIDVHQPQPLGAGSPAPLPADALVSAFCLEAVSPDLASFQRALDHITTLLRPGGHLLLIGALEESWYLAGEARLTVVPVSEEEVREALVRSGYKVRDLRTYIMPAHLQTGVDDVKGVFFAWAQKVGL
smiles,measurement,setting,value
CC(C)(Oc1ccc(C2CC2(Cl)Cl)cc1)C(=O)O (stereo not given),Potency,[1],inactive
Cc1ccc(C(=O)Nc2ccc(S(=O)(=O)O)c3cc(S(=O)(=O)O)cc(S(=O)(=O)O)c23)cc1NC(=O)c1cccc(NC(=O)Nc2cccc(C(=O)Nc3cc(C(=O)Nc4ccc(S(=O)(=O)O)c5cc(S(=O)(=O)O)cc(S(=O)(=O)O)c45)ccc3C)c2)c1,activity,[2],5.77%
same,"activity change, negative = inhibition",[3],2.65%
same,activity,[4],-4.38%
same,activity,[5],6.94%
C[C@H]1c2cccc(O)c2C(O)=C2C(=O)[C@]3(O)C(O)=C(C(N)=O)C(=O)[C@@H](N(C)C)[C@@H]3[C@@H](O)[C@@H]21,Potency,[1],inactive
same,Potency,[6],1.15 µM (active)
CN(C)CCC=C1c2ccccc2C=Cc2ccccc21,activity,[2],7.28%
same,Potency,[3],0.0039 µM (active)
same,activity,[4],-9.28%
same,activity,[5],7.91%
NCCS(=O)(=O)O,Potency,[7],inactive
O=C(CCCN1CCC(O)(c2ccc(Cl)cc2)CC1)c1ccc(F)cc1,Potency,[1],inactive
same,Potency,[6],inactive
Cn1c(=O)c2c(ncn2C)n(C)c1=O,outcome,[8],inactive
COC(=O)Nc1nc2ccc(C(=O)c3cccs3)cc2[nH]1,Potency,[7],inactive
NS(=O)(=O)c1cc2c(cc1Cl)NCNS2(=O)=O,Potency,[1],inactive
COc1ccc(C2CNC(=O)C2)cc1OC1CCCC1 (stereo not given),Potency,[1],inactive
Nc1nc2c(ncn2COC(CO)CO)c(=O)[nH]1,Potency,[1],inactive
CN(C)C(=O)C(CCN1CCC(O)(c2ccc(Cl)cc2)CC1)(c1ccccc1)c1ccccc1,activity,[2],-5.52%
same,"activity change, negative = inhibition",[3],6.23%
same,activity,[4],-39.1%
same,activity,[5],-5.06%
same,Potency,[6],inactive
CC(C)(C)C(=O)Oc1ccc(S(=O)(=O)Nc2ccccc2C(=O)NCC(=O)O)cc1,Potency,[1],inactive
COc1cc2nc(N3CCN(C(=O)C4COc5ccccc5O4)CC3)nc(N)c2cc1OC (stereo not given),Potency,[1],inactive
same,Potency,[6],23 µM (active)
Cn1ccc2cc3c(cc21)CCN3C(=O)Nc1cccnc1,activity,[2],-1.14%
same,"activity change, negative = inhibition",[3],-1.78%
same,activity,[4],-11.7%
same,activity,[5],1.53%
CN1CCN(CCCN2c3ccccc3Sc3ccc(Cl)cc32)CC1,Potency,[7],35 µM (active)
CN(C)CCCN1c2ccccc2CCc2ccc(Cl)cc21,Potency,[1],inactive
COc1ccccc1OCC(O)CN1CCN(CC(=O)Nc2c(C)cccc2C)CC1 (stereo not given),Potency,[1],inactive
Nc1ccn([C@H]2CC[C@@H](CO)O2)c(=O)n1,Potency,[1],inactive
CCOC(=O)Nc1ccc(NCc2ccc(F)cc2)nc1N,Potency,[7],inactive
same,outcome,[9],inactive
same,Potency,[10],4.47 µM (active)
OCCN1CCN(CCCN2c3ccccc3Sc3ccc(C(F)(F)F)cc32)CC1,Potency,[7],44.1 µM (active)
same,activity,[2],-1.96%
same,Potency,[3],0.0306 µM (active)
same,activity,[4],-64.7%
same,activity,[5],-1.22%
same,Potency,[6],inactive
CC(C)Cc1ccc(C(C)C(=O)O)cc1 (stereo not given),Potency,[1],inactive
O=c1c(O)c(-c2ccc(O)c(O)c2)oc2cc(O)cc(O)c12,Potency,[7],75.7 µM (active)
same,outcome,[9],inactive
same,Potency,[10],inactive
O=C1c2c(O)ccc(O)c2C(=O)c2c(NCCNCCO)ccc(NCCNCCO)c21,Potency,[1],12.6 µM (active)
NC12CC3CC(CC(C3)C1)C2,Potency,[1],inactive
NC(=O)NO,Potency,[1],inactive
Cc1cn([C@H]2C[C@H](N=[N+]=[N-])[C@@H](CO)O2)c(=O)[nH]c1=O,Potency,[1],inactive
O=c1[nH]cc(F)c(=O)[nH]1,Potency,[1],inactive
same,Potency,[6],6.48 µM (active)
OCCN(CCO)c1nc(N2CCCCC2)c2nc(N(CCO)CCO)nc(N3CCCCC3)c2n1,Potency,[7],inactive
same,outcome,[9],inactive
same,Potency,[1],inactive
same,Potency,[6],0.816 µM (active)
Clc1ccccc1C(c1ccccc1)(c1ccccc1)n1ccnc1,Potency,[7],9.87 µM (active) and 5.3 µM (active)
same,"activity change, negative = inhibition",[9],6.78% [at 30.8 µM] (inactive)
Cc1cn([C@H]2C=C[C@@H](CO)O2)c(=O)[nH]c1=O,Potency,[1],inactive
CC(=O)OCC(CCn1cnc2cnc(N)nc21)COC(C)=O,Potency,[1],inactive
same,Potency,[6],inactive
CC[C@@]1(O)C(=O)OCc2c1cc1n(c2=O)Cc2cc3c(CN(C)C)c(O)ccc3nc2-1,Potency,[7],inactive
CC1(C)O[C@H]2CC(=O)OC[C@]23[C@H]2CC[C@@]4(C)[C@H](c5ccoc5)OC(=O)[C@H]5O[C@]54[C@]2(C)C(=O)C[C@@H]13,Potency,[1],inactive
